What was measured:
Test in all cases: PBM binding z-score (relative to random genomic background probes); higher = stronger binding; sequences stand for … in GC…GCGATTGACAGCGTAGAATGAAGG
[1] = tested on: PPARg:RXRa DBDmut IVT, anti-RXR (DBD mutation: RXRa K156A/R161A, NR concentration 270 nM, RXRa partner concentration 90 nM)
Method in brief: (§1)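 Antibodies against each partner of ligand-free nuclear receptor dimers (one per run) detected binding on custom Agilent 4×180K protein-binding microarrays after 1 h incubation. The double-stranded probes had 34-nt variable regions carrying direct-repeat seeds, single-nucleotide variants, half-site ablations and random human genomic background sequences. Binding z-scores, from regression-normalized fluorescence, use the random background probes as reference.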

[2] = tested on: PPARg:RXRa IVT, anti-PPARg (NR concentration 270 nM, RXRa partner concentration 90 nM)
Method in brief: as §1

[3] = tested on: PPARg DBDmut:RXRa IVT, anti-PPARg (DBD mutation: PPARg1 K132A/R137A, NR concentration 270 nM, RXRa partner concentration 90 nM)
Method in brief: as §1

[4] = tested on: PPARg DBDmut IVT, anti-PPARg (DBD mutation: PPARg1 K132A/R137A, NR concentration 270 nM)
Method in brief: as §1

[5] = tested on: PPARg homodimer (NR concentration 180 nM)
Method in brief: as §1

[6] = tested on: PXR:RXRa (NR concentration 270 nM, RXRa partner concentration 90 nM)
Method in brief: as §1

[7] = tested on: PXR homodimer (NR concentration 270 nM)
Method in brief: as §1

[8] = tested on: RARa:RXR (NR concentration 270 nM, RXRa partner concentration 90 nM)
Method in brief: as §1

[9] = tested on: RARa homodimer (NR concentration 270 nM)
Method in brief: as §1

[10] = tested on: RARb:RXRa (NR concentration 270 nM, RXRa partner concentration 90 nM)
Method in brief: as §1

[11] = tested on: RARb homodimer (NR concentration 270 nM)
Method in brief: as §1

[12] = tested on: RARg:RXRa (NR concentration 270 nM, RXRa partner concentration 90 nM)
Method in brief: as §1

[13] = tested on: RARg homodimer (NR concentration 270 nM)
Method in brief: as §1

[14] = tested on: RXRa DBDmut IVT, anti-RXR (DBD mutation: RXRa K156A/R161A, NR concentration 90 nM)
Method in brief: as §1

[15] = tested on: RXRa homodimer (NR concentration 180 nM)
Method in brief: as §1

[16] = tested on: THRa:RXRa (NR concentration 90 nM, RXRa partner concentration 90 nM)
Method in brief: as §1

[17] = tested on: THRa homodimer (NR concentration 90 nM)
Method in brief: as §1

[18] = tested on: VDR homodimer (NR concentration 270 nM)
Method in brief: as §1

Row | Sequence | PBM binding z-score [1] | PBM binding z-score [2] | PBM binding z-score [3] | PBM binding z-score [4] | PBM binding z-score [5] | PBM binding z-score [6] | PBM binding z-score [7] | PBM binding z-score [8] | PBM binding z-score [9] | PBM binding z-score [10] | PBM binding z-score [11] | PBM binding z-score [12] | PBM binding z-score [13] | PBM binding z-score [14] | PBM binding z-score [15] | PBM binding z-score [16] | PBM binding z-score [17] | PBM binding z-score [18]
1 | ACTAGTTGGTCAGCTGATGTCACACACAATTCGG | 1.1 | 0.986 | 0.46 | 0.51 | 0.558 | 0.361 | -0.542 | 0.497 | 0.341 | 0.995 | 1.06 | 0.65 | 1.08 | 0.494 | 0.485 | 1.29 | 0.161 | 0.144
2 | CCTCGGAGGACAATAGGAGGTCAGAGCTGCCAGA | -0.0175 | 0.979 | -0.47 | -1.32 | 1.01 | 1.76 | 0.364 | 2.08 | -0.149 | 2.29 | 3.18 | 2.71 | 2.63 | -0.00493 | 1.64 | 2.43 | 0.711 | 0.843
3 | CCTCGGAGAACAACAGGAGGTCAGAGCTGCCAGA | -0.197 | -0.0712 | -1.48 | -1.85 | 1.77 | 1.71 | 0.361 | 2.04 | 0.98 | 2.01 | 2.85 | 1.99 | 1.83 | 0.121 | 1.86 | 2.02 | 0.641 | 0.996
4 | CCTTACGGGTCACTGACAAGTTATAGCATTTGGA | 3.61 | 3.76 | 0.661 | 0.743 | 2.03 | 2.77 | -0.0294 | 3.98 | 1.19 | 3.81 | 2.62 | 4.86 | 4.71 | 1.85 | 5.12 | 2.29 | 0.165 | 0.93
5 | CGTCCTAGGTCAGCAGGTCAGTGAAAGCGACGTG | 3.21 | 3.44 | -0.463 | -0.745 | 1.79 | 1.75 | -0.5 | 2.64 | -0.501 | 4.39 | 4.37 | 4.95 | 5.41 | 0.595 | 3.21 | 2.88 | 1.1 | 0.285
6 | TCTCGGAGGACACGAAGGTCACAGCTTTCCAGAG | 1.84 | 2.4 | 0.166 | -0.192 | 2.75 | 3.96 | 2.33 | 3.8 | 0.474 | 3.97 | 4.54 | 4.52 | 4.93 | 1.47 | 3.74 | 3.86 | 1.77 | 2.9
7 | ATCGAAAGGTCGACGAGGGGAGTATACACCGTTT | 0.481 | 1.64 | 1.34 | 0.0319 | 1.49 | 2.39 | 0.488 | 3.37 | 0.328 | 3.74 | 2.53 | 4.16 | 4.01 | 1.29 | 4.27 | 2.18 | -0.0563 | 0.446
8 | TGTTGTAGATCAATAGAGGTTAAGAAAGTGCGCT | -0.0957 | 0.893 | 1.29 | 1.09 | 1.38 | 3.29 | 0.289 | 1.76 | 1.61 | 1.01 | 1.3 | 1.06 | 0.973 | -0.255 | 1.25 | 2.39 | -0.0243 | 0.759
